Assay in all cases: DAPPL (digital affinity profiling via proximity ligation, sequencing); 10 mM Tris-HCl pH 7.5, 50 mM NaCl, 1 mM DTT, 4% glycerol, room temperature, 30 min; GST-TFs on glutathione beads, 16-mer random dsDNA library, 0.1% formaldehyde crosslink after washing; high values mean tight binding
Holding throughout (details): protein: recombinant; tags: N-terminal GST; dsDNA, one strand shown

The target of test [1] is T1, FLI1 (Homo sapiens, UniProt Q01543 1-452).
T1 sequence: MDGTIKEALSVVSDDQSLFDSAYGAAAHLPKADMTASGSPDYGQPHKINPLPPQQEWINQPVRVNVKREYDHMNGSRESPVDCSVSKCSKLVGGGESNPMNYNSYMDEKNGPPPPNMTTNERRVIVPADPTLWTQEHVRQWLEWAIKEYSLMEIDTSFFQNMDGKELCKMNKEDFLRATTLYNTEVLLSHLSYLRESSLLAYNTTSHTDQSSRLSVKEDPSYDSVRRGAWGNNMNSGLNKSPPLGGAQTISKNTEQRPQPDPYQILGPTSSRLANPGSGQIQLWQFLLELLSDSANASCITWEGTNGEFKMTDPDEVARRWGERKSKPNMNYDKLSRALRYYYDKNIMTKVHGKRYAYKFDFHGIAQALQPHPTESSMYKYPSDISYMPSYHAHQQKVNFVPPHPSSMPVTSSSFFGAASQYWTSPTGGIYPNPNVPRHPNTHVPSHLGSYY
The procedure, abridged:
(§1)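 Human transcription factors fused to GST were expressed in yeast, captured on glutathione beads, given DNA barcodes and pooled with a GST-only negative control. Pools were incubated with 200 nmole of a 16-mer random double-stranded DNA library in Tris/NaCl/DTT/glycerol buffer at room temperature for 30 min. They were then washed, crosslinked with 0.1% formaldehyde, proximity-ligated (BsaI/T4 ligase, 1 h, 37 °C), PCR-amplified and sequenced on an Illumina NextSeq500. Binding signal is each 6-mer's read frequency for a factor divided by its frequency for the GST control.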

The target of test [2] is T2, ELK1 (Homo sapiens, UniProt P19419 1-428).
T2 sequence: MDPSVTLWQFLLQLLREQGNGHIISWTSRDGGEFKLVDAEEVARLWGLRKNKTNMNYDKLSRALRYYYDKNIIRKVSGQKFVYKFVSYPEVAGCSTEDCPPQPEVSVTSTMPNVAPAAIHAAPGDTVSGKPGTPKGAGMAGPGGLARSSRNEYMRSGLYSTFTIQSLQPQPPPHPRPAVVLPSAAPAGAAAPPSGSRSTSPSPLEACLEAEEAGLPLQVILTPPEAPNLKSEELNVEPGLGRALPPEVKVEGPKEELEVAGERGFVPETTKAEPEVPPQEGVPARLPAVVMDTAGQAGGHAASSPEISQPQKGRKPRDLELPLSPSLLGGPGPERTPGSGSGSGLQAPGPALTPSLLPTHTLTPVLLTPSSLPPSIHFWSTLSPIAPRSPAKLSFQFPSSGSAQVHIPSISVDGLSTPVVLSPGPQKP
Put shortly:
as §1

Test [3] deals with T3, GABPA (Homo sapiens, UniProt Q06546 1-454).
T3 sequence: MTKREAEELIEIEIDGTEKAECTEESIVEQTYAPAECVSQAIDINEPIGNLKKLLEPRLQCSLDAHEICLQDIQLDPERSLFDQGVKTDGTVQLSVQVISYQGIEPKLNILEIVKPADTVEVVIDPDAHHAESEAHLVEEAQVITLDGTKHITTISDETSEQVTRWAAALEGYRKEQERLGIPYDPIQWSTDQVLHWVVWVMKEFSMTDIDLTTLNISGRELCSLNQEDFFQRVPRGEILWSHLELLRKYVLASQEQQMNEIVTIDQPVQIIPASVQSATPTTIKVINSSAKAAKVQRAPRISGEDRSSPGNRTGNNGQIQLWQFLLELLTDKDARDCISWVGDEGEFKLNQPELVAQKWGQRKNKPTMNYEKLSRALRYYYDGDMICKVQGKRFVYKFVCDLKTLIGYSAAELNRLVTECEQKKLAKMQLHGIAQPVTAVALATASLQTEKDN
Put shortly:
as §1

In test [4] the target is T4, ERG (Homo sapiens, UniProt P11308 1-479).
T4 sequence: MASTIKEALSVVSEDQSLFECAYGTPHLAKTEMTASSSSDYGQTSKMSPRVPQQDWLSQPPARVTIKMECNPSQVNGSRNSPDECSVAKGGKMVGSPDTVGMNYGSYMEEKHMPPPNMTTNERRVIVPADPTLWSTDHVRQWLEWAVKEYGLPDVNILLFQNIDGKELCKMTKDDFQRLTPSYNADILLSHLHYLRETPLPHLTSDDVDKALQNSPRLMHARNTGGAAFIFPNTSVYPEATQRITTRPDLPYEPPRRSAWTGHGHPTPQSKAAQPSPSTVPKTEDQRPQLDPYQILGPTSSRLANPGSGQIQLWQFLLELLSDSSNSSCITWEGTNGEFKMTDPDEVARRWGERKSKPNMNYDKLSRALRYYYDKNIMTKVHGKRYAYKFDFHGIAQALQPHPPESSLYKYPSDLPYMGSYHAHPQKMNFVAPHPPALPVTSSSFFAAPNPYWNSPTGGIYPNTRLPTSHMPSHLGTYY
The procedure, abridged:
as §1

Test [5] concerns the target ELF1 (Homo sapiens, UniProt P32519 1-619). Put shortly:
as §1

In test [6] the target is T5, EHF (Homo sapiens, UniProt Q9NZC4 1-300).
T5 sequence: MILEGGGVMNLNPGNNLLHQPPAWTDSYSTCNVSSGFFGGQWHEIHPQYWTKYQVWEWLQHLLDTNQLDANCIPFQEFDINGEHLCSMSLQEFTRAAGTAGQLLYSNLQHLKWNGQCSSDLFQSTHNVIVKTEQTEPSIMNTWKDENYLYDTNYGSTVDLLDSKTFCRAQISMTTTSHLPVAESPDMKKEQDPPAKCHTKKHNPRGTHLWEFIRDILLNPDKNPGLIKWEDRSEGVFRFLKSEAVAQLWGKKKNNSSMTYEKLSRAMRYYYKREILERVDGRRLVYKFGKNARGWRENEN
The procedure, abridged: as §1

The target in test [7] is SPI1 (Homo sapiens, UniProt P17947 1-270). Put shortly:
as §1

Test [8] has as its target SPIB (Homo sapiens, UniProt Q01892 1-262). Put shortly:
as §1

Test [9] has as its target T6, ELK3 (Homo sapiens, UniProt P41970 1-407).
T6 sequence: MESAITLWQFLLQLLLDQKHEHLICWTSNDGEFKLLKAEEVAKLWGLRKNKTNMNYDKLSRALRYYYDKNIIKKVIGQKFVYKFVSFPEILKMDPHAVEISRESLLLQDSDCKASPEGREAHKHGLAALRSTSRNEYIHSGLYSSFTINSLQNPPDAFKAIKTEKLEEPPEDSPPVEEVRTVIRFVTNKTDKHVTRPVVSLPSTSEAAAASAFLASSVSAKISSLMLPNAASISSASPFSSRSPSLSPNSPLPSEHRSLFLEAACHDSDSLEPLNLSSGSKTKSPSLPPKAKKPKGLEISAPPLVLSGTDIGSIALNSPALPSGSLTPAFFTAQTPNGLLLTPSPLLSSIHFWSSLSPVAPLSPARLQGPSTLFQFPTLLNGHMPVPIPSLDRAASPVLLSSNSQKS
The procedure, abridged: as §1

ELF1, sequence (P32519 whole entry): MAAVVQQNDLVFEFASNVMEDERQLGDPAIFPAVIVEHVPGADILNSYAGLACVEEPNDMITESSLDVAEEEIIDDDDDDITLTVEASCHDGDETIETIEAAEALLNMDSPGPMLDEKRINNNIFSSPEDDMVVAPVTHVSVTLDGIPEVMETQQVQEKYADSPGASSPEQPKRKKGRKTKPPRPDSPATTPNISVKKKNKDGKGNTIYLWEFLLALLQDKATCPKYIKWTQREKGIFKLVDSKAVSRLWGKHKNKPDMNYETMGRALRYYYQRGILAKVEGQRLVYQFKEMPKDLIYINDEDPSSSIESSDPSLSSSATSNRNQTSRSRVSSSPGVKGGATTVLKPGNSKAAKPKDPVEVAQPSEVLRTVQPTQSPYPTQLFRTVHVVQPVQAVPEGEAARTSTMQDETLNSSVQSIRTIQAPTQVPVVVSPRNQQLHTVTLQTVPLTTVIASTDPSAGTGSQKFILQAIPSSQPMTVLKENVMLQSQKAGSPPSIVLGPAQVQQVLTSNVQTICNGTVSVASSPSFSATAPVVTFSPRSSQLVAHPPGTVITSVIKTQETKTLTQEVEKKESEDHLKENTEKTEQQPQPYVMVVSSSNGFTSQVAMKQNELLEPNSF
SPIB, sequence (Q01892 whole entry): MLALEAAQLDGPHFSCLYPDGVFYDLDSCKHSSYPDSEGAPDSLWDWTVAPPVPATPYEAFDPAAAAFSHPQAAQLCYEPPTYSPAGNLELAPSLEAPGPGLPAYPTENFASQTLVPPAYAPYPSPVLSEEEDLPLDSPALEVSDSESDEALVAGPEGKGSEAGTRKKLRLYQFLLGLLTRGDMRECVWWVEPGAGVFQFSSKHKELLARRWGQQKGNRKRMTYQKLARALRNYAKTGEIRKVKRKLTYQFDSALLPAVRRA

For the sequence GTTTCC, the binding signal is 2.66 fold enrichment (6-mer frequency, TF over GST control) in [1]; 2.9 fold enrichment (6-mer frequency, TF over GST control) in test [2]; 2.56 fold enrichment (6-mer frequency, TF over GST control) in [3]; 3.43 fold enrichment (6-mer frequency, TF over GST control) in test [4]; 2.58 fold enrichment (6-mer frequency, TF over GST control) in test [5]; 2.77 fold enrichment (6-mer frequency, TF over GST control) in test [6]. Moreover, the binding signal in [7] was 2.67 fold enrichment (6-mer frequency, TF over GST control); in test [8], 2.84 fold enrichment (6-mer frequency, TF over GST control); in [9], 2.9 fold enrichment (6-mer frequency, TF over GST control).
In the case of TAACAT, the binding signal in test [1] was 1.41 fold enrichment (6-mer frequency, TF over GST control); in test [2] it was 1.26 fold enrichment (6-mer frequency, TF over GST control); in test [3], 1.3 fold enrichment (6-mer frequency, TF over GST control); in [4], 1.36 fold enrichment (6-mer frequency, TF over GST control); in test [5], 1.35 fold enrichment (6-mer frequency, TF over GST control); in test [6], 1.28 fold enrichment (6-mer frequency, TF over GST control). Moreover, the binding signal was 1.32 fold enrichment (6-mer frequency, TF over GST control) in [7]; 1.27 fold enrichment (6-mer frequency, TF over GST control) in test [8]; 1.28 fold enrichment (6-mer frequency, TF over GST control) in test [9].
On to TCTATT, for which the binding signal in [1] is 1.33 fold enrichment (6-mer frequency, TF over GST control); in test [2] it was 1.3 fold enrichment (6-mer frequency, TF over GST control); in test [3], 1.18 fold enrichment (6-mer frequency, TF over GST control); in test [4] it was 1.25 fold enrichment (6-mer frequency, TF over GST control); in [5] it was 1.29 fold enrichment (6-mer frequency, TF over GST control); in test [6] it was 1.28 fold enrichment (6-mer frequency, TF over GST control). The binding signal was 1.28 fold enrichment (6-mer frequency, TF over GST control) in [7]; 1.28 fold enrichment (6-mer frequency, TF over GST control) in test [8]; 1.18 fold enrichment (6-mer frequency, TF over GST control) in test [9].
For ACTTCA, the binding signal was 1.43 fold enrichment (6-mer frequency, TF over GST control) in test [1]; 1.41 fold enrichment (6-mer frequency, TF over GST control) in test [2]; 1.45 fold enrichment (6-mer frequency, TF over GST control) in test [3]; 1.4 fold enrichment (6-mer frequency, TF over GST control) in test [4]; 1.42 fold enrichment (6-mer frequency, TF over GST control) in [5]; 1.35 fold enrichment (6-mer frequency, TF over GST control) in test [6]. The binding signal was 1.45 fold enrichment (6-mer frequency, TF over GST control) in test [7]; 1.47 fold enrichment (6-mer frequency, TF over GST control) in test [8]; 1.44 fold enrichment (6-mer frequency, TF over GST control) in test [9].
With CTTCGA, the binding signal is 1.4 fold enrichment (6-mer frequency, TF over GST control) in [1]; 1.33 fold enrichment (6-mer frequency, TF over GST control) in test [2]; 1.25 fold enrichment (6-mer frequency, TF over GST control) in [3]; 1.49 fold enrichment (6-mer frequency, TF over GST control) in test [4]; 1.41 fold enrichment (6-mer frequency, TF over GST control) in test [5]; 1.19 fold enrichment (6-mer frequency, TF over GST control) in [6]. For the same sequence, the binding signal was 1.3 fold enrichment (6-mer frequency, TF over GST control) in [7]; 1.31 fold enrichment (6-mer frequency, TF over GST control) in [8]; 1.57 fold enrichment (6-mer frequency, TF over GST control) in [9].
With ATCCCT, the binding signal in [1] was 1.35 fold enrichment (6-mer frequency, TF over GST control); in test [2], 1.28 fold enrichment (6-mer frequency, TF over GST control); in [3], 1.22 fold enrichment (6-mer frequency, TF over GST control); in test [4], 1.24 fold enrichment (6-mer frequency, TF over GST control); in [5] it was 1.31 fold enrichment (6-mer frequency, TF over GST control); in test [6], 1.22 fold enrichment (6-mer frequency, TF over GST control). Moreover, the binding signal in test [7] was 1.16 fold enrichment (6-mer frequency, TF over GST control); in test [8], 1.27 fold enrichment (6-mer frequency, TF over GST control); in [9], 1.12 fold enrichment (6-mer frequency, TF over GST control).
As to TCGCCT, the binding signal in [1] is 1.32 fold enrichment (6-mer frequency, TF over GST control); in [2], 1.36 fold enrichment (6-mer frequency, TF over GST control); in [3] it was 1.2 fold enrichment (6-mer frequency, TF over GST control); in [4], 1.31 fold enrichment (6-mer frequency, TF over GST control); in test [5], 1.21 fold enrichment (6-mer frequency, TF over GST control); in test [6], 1.34 fold enrichment (6-mer frequency, TF over GST control). Further, the binding signal in test [7] is 1.16 fold enrichment (6-mer frequency, TF over GST control); in [8], 1.23 fold enrichment (6-mer frequency, TF over GST control); in [9] it was 1.15 fold enrichment (6-mer frequency, TF over GST control).

Source of the values: article PMC7862700, “An all-to-all approach to the identification of sequence-specific readers for epigenetic DNA modifications on cytosine”.
